# Measurements taken from publication PMC11006913.
# Target: HOXC10 (Homo sapiens, UniProt Q9NYD6 254-340)
# Assay: PBM; 200 nM protein, PBS
# Conditions: dsDNA, one strand shown
# HOXC10, sequence (Q9NYD6 254-340): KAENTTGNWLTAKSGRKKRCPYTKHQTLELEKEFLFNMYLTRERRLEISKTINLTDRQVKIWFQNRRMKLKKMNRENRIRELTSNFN
row,Sequence,binding signal
1,TTAAATAA,"11.4 upbm affinity estimate (log intensity, higher = more binding, comparable within an allelic series)"
2,TGATGGCA,"10.7 upbm affinity estimate (log intensity, higher = more binding, comparable within an allelic series)"
3,AAGTACCG,"11 upbm affinity estimate (log intensity, higher = more binding, comparable within an allelic series)"
4,TATTAAGA,"11.2 upbm affinity estimate (log intensity, higher = more binding, comparable within an allelic series)"
5,CTCGGCCA,"10.1 upbm affinity estimate (log intensity, higher = more binding, comparable within an allelic series)"
6,CATTAACA,"11.8 upbm affinity estimate (log intensity, higher = more binding, comparable within an allelic series)"
7,CCGGGGAA,"9.93 upbm affinity estimate (log intensity, higher = more binding, comparable within an allelic series)"
8,AGCTCTGC,"9.99 upbm affinity estimate (log intensity, higher = more binding, comparable within an allelic series)"
9,ATACTATA,"11.1 upbm affinity estimate (log intensity, higher = more binding, comparable within an allelic series)"
10,AATAATAG,"11.5 upbm affinity estimate (log intensity, higher = more binding, comparable within an allelic series)"
11,CGTCCGCC,"9.96 upbm affinity estimate (log intensity, higher = more binding, comparable within an allelic series)"
12,TACTTAGA,"10.8 upbm affinity estimate (log intensity, higher = more binding, comparable within an allelic series)"

# Target: ALX4 (Homo sapiens, UniProt Q9H161 200-286)
# Sequence (Q9H161 200-286): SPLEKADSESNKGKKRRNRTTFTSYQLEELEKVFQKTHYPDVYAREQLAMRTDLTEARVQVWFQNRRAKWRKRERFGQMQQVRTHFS
# Assay: PBM; 200 nM protein, PBS
# Conditions: dsDNA, one strand shown
row,Sequence,binding signal
1,TAAGTCGA,"10 upbm affinity estimate (log intensity, higher = more binding, comparable within an allelic series)"
2,CCCATAAC,"9.61 upbm affinity estimate (log intensity, higher = more binding, comparable within an allelic series)"
3,AATACTTA,"10.5 upbm affinity estimate (log intensity, higher = more binding, comparable within an allelic series)"
4,CGAGGGCA,"8.31 upbm affinity estimate (log intensity, higher = more binding, comparable within an allelic series)"
5,CAACATTA,"10.5 upbm affinity estimate (log intensity, higher = more binding, comparable within an allelic series)"
6,AAATTCGA,"10.7 upbm affinity estimate (log intensity, higher = more binding, comparable within an allelic series)"
7,AGTTAGTG,"10.4 upbm affinity estimate (log intensity, higher = more binding, comparable within an allelic series)"
8,ATAACAAG,"10.9 upbm affinity estimate (log intensity, higher = more binding, comparable within an allelic series)"
9,ATCTAAAC,"9.7 upbm affinity estimate (log intensity, higher = more binding, comparable within an allelic series)"
10,CGAAGGCC,"8.29 upbm affinity estimate (log intensity, higher = more binding, comparable within an allelic series)"
11,AATCTCCA,"9.73 upbm affinity estimate (log intensity, higher = more binding, comparable within an allelic series)"
12,CCACTAAC,"10 upbm affinity estimate (log intensity, higher = more binding, comparable within an allelic series)"
13,CGGATAAC,"9.46 upbm affinity estimate (log intensity, higher = more binding, comparable within an allelic series)"
14,ATGAATTG,"11 upbm affinity estimate (log intensity, higher = more binding, comparable within an allelic series)"
15,CTACTTAC,"9.76 upbm affinity estimate (log intensity, higher = more binding, comparable within an allelic series)"
16,ATATTTAG,"10.9 upbm affinity estimate (log intensity, higher = more binding, comparable within an allelic series)"
17,AGGGCACC,"7.93 upbm affinity estimate (log intensity, higher = more binding, comparable within an allelic series)"
18,AAATTAAC,"13.5 upbm affinity estimate (log intensity, higher = more binding, comparable within an allelic series)"
19,AATGGCCT,"10.3 upbm affinity estimate (log intensity, higher = more binding, comparable within an allelic series)"
20,AAGTTTAC,"9.93 upbm affinity estimate (log intensity, higher = more binding, comparable within an allelic series)"
21,ATTAATTC,"13.6 upbm affinity estimate (log intensity, higher = more binding, comparable within an allelic series)"
22,ACATTACC,"10.7 upbm affinity estimate (log intensity, higher = more binding, comparable within an allelic series)"
23,TAACGAAA,"10.6 upbm affinity estimate (log intensity, higher = more binding, comparable within an allelic series)"
24,ATGTCTTA,"9.38 upbm affinity estimate (log intensity, higher = more binding, comparable within an allelic series)"
25,ATATAGTC,"8.99 upbm affinity estimate (log intensity, higher = more binding, comparable within an allelic series)"
26,CATTACCG,"11.2 upbm affinity estimate (log intensity, higher = more binding, comparable within an allelic series)"
27,GAGGACCC,"7.88 upbm affinity estimate (log intensity, higher = more binding, comparable within an allelic series)"
28,CATTCTAA,"9.79 upbm affinity estimate (log intensity, higher = more binding, comparable within an allelic series)"
